In one experiment the test system is Klebsiella pneumoniae. To be noted: Concentration 32 ug.mL-1;; ASSAY_TEST Inhibition of Bacterial Growth; detection method Absorption (OD600); MEDIA CAMHB; plate type 384well; NBS; CORNING #3640; time 18 hr.
Another experiment concerns Candida albicans. To be noted: Concentration 32 ug.mL-1; ASSAY_TEST Inhibition of Fungal Growth; detection method Absorption (OD530).
The next experiment deals with Cryptococcus neoformans. Particulars: Concentration 32 ug.mL-1; ASSAY_TEST Inhibition of Fungal Growth; detection method Resazurin; Absorption (OD600-OD570); plate type 384well; NBS; CORNING #3640. For orientation: Alamar Blue is a resazurin reagent that responds to reducing activity.

Structures are written as SMILES. Potency and affinity values are given separately.

This is an account of results in ChEMBL document CHEMBL4513146, “CO-ADD screening of Karazin Kharkiv National University (Ukraine) compounds”.

For `CCOc1ccc(-n2ccn3c(SCC(=O)c4ccccc4)nnc3c2=O)cc1`, the Inhibition was 1.87% with Klebsiella pneumoniae, 12.91% in the experiment on Candida albicans and -3.51% in the experiment with Cryptococcus neoformans.
As to `CCC(Sc1nnc2c(=O)n(-c3cccc(OC)c3)ccn12)C(=O)Nc1ccccc1C` (stereo unspecified), the values for the Inhibition in the experiment on Klebsiella pneumoniae, with Candida albicans and in the experiment with Cryptococcus neoformans were 4.33%, 0.82% and -7.71%, respectively.
With `COc1ccc(CN(c2ccc(F)cc2)S(=O)(=O)c2cccn3c(C)nnc23)cc1`, the Inhibition is given as 13.21% in the experiment on Klebsiella pneumoniae, 1.16% in the experiment with Candida albicans and -6.38% in the experiment on Cryptococcus neoformans.
As for `CCCCN(C)c1ccc2nnc(CCc3nc(-c4ccc(OCc5ccccc5)cc4)no3)n2n1`, the Inhibition in the experiment on Klebsiella pneumoniae is given as 3.94%; in the experiment with Candida albicans it was 9.14%; in the experiment on Cryptococcus neoformans, -39.2%.
Take `Cc1ccc(NC(=O)Cn2nc3c(Oc4cccc(C)c4C)nccn3c2=O)c(Br)c1`: the Inhibition in the experiment with Klebsiella pneumoniae is recorded as 10.09%; in the experiment with Candida albicans, -2.33%; with Cryptococcus neoformans it was -8.9%.
As for `COc1ccc(-c2nc(CSc3nc4ccccc4n4c(C(C)C)nnc34)c(C)o2)cc1OC`, the Inhibition in the experiment with Klebsiella pneumoniae is recorded as -2.06%; with Candida albicans it was 3.02%; in the experiment with Cryptococcus neoformans, -7.98%.
For the compound `CCOc1ccc(-n2ccn3c(SCC(=O)Nc4ccc(CC)cc4)nnc3c2=O)cc1`, the Inhibition is 16.87% in the experiment on Klebsiella pneumoniae, 2.31% in the experiment on Candida albicans and -18.11% in the experiment with Cryptococcus neoformans.
On the same counts, the results for `COc1ccc(NC(=O)c2ccc3nn(CC(=O)Nc4ccc(C(F)(F)F)cc4)c(=O)n3c2)cc1` are -7.6%, 4.22% and -2.75%.
As to `Cc1ccc(-n2ccn3c(SCC(=O)c4c[nH]c5ccccc45)nnc3c2=O)cc1C`, the Inhibition is listed as 9.4% with Klebsiella pneumoniae, 3.27% in the experiment on Candida albicans and -5.1% in the experiment on Cryptococcus neoformans.
On the same counts, the results for `Cc1cc2nn(CC(=O)NC3CCCCC3)c(=O)n2c(Nc2ccc(F)c(C)c2)n1` are 19.39%, 3.39% and -7.59%.
In the case of `COc1ccc(NC(=O)CSc2nnc3ccc(C(=O)Nc4cccc(F)c4)cn23)cc1`, the results for the Inhibition in the experiment with Klebsiella pneumoniae, in the experiment on Candida albicans and in the experiment with Cryptococcus neoformans were 4.36%, 3.08% and -2.63%, respectively.
As for `O=c1n(Cc2ccccc2F)nc2ccc(S(=O)(=O)N3CCCCCC3)cn12`, the values for the Inhibition in the experiment with Klebsiella pneumoniae, in the experiment with Candida albicans and with Cryptococcus neoformans were 2.58%, 0.84% and -9.24%, respectively.
`COc1cccc(CNC(=O)CSc2nnc3c(=O)n(-c4ccc(F)cc4)ccn23)c1OC`: the Inhibition is listed as 1.04% in the experiment with Klebsiella pneumoniae, 2.96% in the experiment on Candida albicans and -5.56% in the experiment on Cryptococcus neoformans.
Consider `Cc1cccc(C)c1NC(=O)Cn1nc2c3c4c(sc3ncn2c1=O)CCCC4`, for which the Inhibition is listed as 12.26% in the experiment on Klebsiella pneumoniae, 11.56% in the experiment on Candida albicans and -19.68% in the experiment on Cryptococcus neoformans.
Take `CCOc1ccc(-n2ccn3c(SCC(=O)c4ccc(C)cc4)nnc3c2=O)cc1`: the Inhibition is 10.63% in the experiment on Klebsiella pneumoniae, 1.13% with Candida albicans and -5.35% with Cryptococcus neoformans.
Turning to `COC(=O)c1ccc(NC(=O)CSc2nc3ccccc3n3c(C(C)C)nnc23)cc1`, the Inhibition in the experiment with Klebsiella pneumoniae was 12.96%; with Candida albicans, 4.43%; in the experiment with Cryptococcus neoformans it was -21.14%.
Take `Cc1ccc(-c2cc3c4nnc(SCC(=O)Nc5cccc(Cl)c5C)n4ccn3n2)cc1`: the values for the Inhibition in the experiment with Klebsiella pneumoniae, in the experiment on Candida albicans and with Cryptococcus neoformans were -0.41%, 0.76% and -8.53%, respectively.
The like results for `Cc1ccccc1Oc1nccn2c(=O)n(CC(=O)Nc3ccc(C#N)cc3)nc12` were, in that order, 13.8%, -1.85% and -9.67%.
On to `Cc1ccc(NC(=O)Cn2nc3c4c5c(sc4ncn3c2=O)CCCC5)cc1C`, for which the Inhibition with Klebsiella pneumoniae is on record as 7.59%; in the experiment with Candida albicans it was 3.92%; in the experiment with Cryptococcus neoformans it was -29.29%.
On to `O=S(=O)(c1cccn2cnnc12)N(Cc1cccc(Cl)c1)c1cc(F)cc(F)c1`, for which the Inhibition in the experiment with Klebsiella pneumoniae is 8.32%; with Candida albicans, 1.62%; in the experiment on Cryptococcus neoformans, -7.91%.
The like results for `Cc1ccc(-c2ccc3nn(CC(=O)Nc4ccc(Cl)cc4F)c(=O)n3n2)cc1` were, in that order, 13.29%, -0.74% and -20.92%.
As to `N#CCn1nc2n(Cc3ccccc3)c(=O)c3ccc(C(=O)NC4CCCCC4)cc3n2c1=O`, the Inhibition with Klebsiella pneumoniae is 4.19%; with Candida albicans, 1.65%; in the experiment on Cryptococcus neoformans it was -13.83%.
With `Cc1cc(C)c(NC(=O)Cn2nc3c(N4CCCC(C)C4)nccn3c2=O)c(C)c1` (stereo unspecified), the Inhibition was -3.43% in the experiment with Klebsiella pneumoniae, -1.23% with Candida albicans and -2.74% in the experiment on Cryptococcus neoformans.
`COc1cc(NC(=O)C(C)Sc2nnc3c(=O)n(-c4ccc(F)cc4)ccn23)cc(OC)c1` (stereo unspecified): the Inhibition with Klebsiella pneumoniae is recorded as 6.23%; in the experiment with Candida albicans, 7.68%; in the experiment with Cryptococcus neoformans, -7.14%.
For the compound `COc1cccc(Cn2nc3c(=O)n(-c4cccc(Cl)c4C)ccn3c2=O)c1`, the figures for the Inhibition with Klebsiella pneumoniae, in the experiment on Candida albicans and with Cryptococcus neoformans were -11.12%, 6.64% and -14.85%, respectively.
Turning to `CC(C)Cn1c(=O)c2sccc2n2c(=O)n(CC(=O)N(C)c3ccccc3)nc12`, the values for the Inhibition in the experiment with Klebsiella pneumoniae, in the experiment with Candida albicans and in the experiment with Cryptococcus neoformans were 9.42%, -0.55% and -10.06%, respectively.
The like results for `COc1ccc(OC)c(NC(=O)Cn2nc3c4cc(-c5ccc(Cl)cc5)nn4ccn3c2=O)c1` were, in that order, 3.06%, -0.3% and -21.9%.

As usually defined, the Inhibition is the drop in the measured response relative to a control, in per cent.
